Results from PubChem BioAssay AID434927 (Sanford-Burnham Center for Chemical Genomics, 2010).
Unmarked numbers belong to inactive results. Activity calls are given as the source filed them.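 The calls were made as follows: active = inhibition above about 23% in any of six single-dose repeats (limit read from the data); inactive = the rest.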

Molecular target: Intestinal-type alkaline phosphatase (Homo sapiens) (UniProt P09923)
Assay: suppression of intestinal alkaline phosphatase activity – biochemical, luminescence, single concentration, uHTS hits, confirmation (AID 434927);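 also: plate controls were DMSO wells with enzyme for no effect and wells lacking enzyme for full effect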
Conditions: purified human IAP, CDP-Star luminescence, 30 min; at 8.3 µM; hits give high values

Sequence of Intestinal-type alkaline phosphatase (Homo sapiens) (P09923 whole entry, looked up): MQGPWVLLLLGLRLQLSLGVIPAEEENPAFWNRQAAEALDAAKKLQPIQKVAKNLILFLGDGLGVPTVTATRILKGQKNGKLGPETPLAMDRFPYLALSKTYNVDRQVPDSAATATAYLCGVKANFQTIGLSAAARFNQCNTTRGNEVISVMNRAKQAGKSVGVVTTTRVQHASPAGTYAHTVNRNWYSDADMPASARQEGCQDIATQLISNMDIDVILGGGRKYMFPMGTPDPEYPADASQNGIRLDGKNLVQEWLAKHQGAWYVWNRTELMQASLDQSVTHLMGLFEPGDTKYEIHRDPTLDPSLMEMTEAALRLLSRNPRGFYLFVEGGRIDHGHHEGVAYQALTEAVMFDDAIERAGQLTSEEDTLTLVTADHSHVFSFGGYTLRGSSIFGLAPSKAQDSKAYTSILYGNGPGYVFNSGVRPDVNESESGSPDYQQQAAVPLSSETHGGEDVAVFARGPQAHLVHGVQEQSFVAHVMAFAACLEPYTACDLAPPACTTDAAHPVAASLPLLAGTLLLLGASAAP

Compound | inhibition
CCn1c2ccccc2c2cc(NC(=O)c3coc(=O)c(Br)c3)ccc21 | 39.2% (active)
O=c1c2c(-c3cccs3)csc2ncn1-c1ccc(Br)cc1 | -112%
Cc1ccsc1C(=O)NNC(=S)NC1CCCCC1 | 49.4% (active)
COc1cccc(/C=N\NC(=O)C2=NNC(=O)C2C)c1O (stereo unspecified) | 34.8% (active)
O=c1c(O[C@@H]2O[C@H](CO)[C@@H](O)[C@H](O)[C@H]2O)c(-c2ccc(O)c(O)c2)oc2cc(O)cc(O)c12 | 48% (active)
Cc1nc(Nc2nc3c(c(=O)[nH]2)CCC3)nc2ccccc12 | -77.6%
CCn1cnc2sc(C(=O)O)c(C)c2c1=O | 64% (active)
N#C/C(=C(\O)c1ccco1)c1ccccn1 | 55.3% (active)
CC(C)C(=O)NC(=S)Nc1ccccc1C(=O)Nc1ccccc1 | -108%
Cc1ccc(NC(=O)c2ccncc2)cc1[N+](=O)[O-] | 53.7% (active)
COc1ccccc1N(C)S(=O)(=O)c1ccc(Cl)c(C(=O)NNC(=O)c2ccccc2O)c1 | 59.4% (active)
O=C(NNC(=S)NC(=O)c1ccccc1)c1cccnc1 | -320%
O=C(CCN1C(=O)/C(=C/c2ccccc2Cl)SC1=S)NNC(=O)c1ccccc1O | 62.3% (active)
CCOC(=O)c1cnc(-n2nc(C)cc2C)nc1NNc1nc(C)cc(C)n1 | 71.7% (active)
COc1cc(CN2CCC(n3nccc3NC(=O)CCCc3ccccc3)CC2)ccc1F | 40.7% (active)
COc1ccc(C=C2C(=O)c3ccccc3C2=O)cc1O | 56.2% (active)
